Inconclusive results are not listed. Unmarked numbers belong to inactive results. The source made the active and inactive calls. Calls follow the shape of the dose curve; as a rule, active = well fitted inhibition curve with a large enough effect; inconclusive = small, poorly fitted or top-dose-only effect; inactive = flat fitted curve, though single readings scatter. Where a SMILES comes first, the peptide text is derived from it. [ ]: non-standard residue; d: D form. ξ: configuration not given here. ξLac(3-iPr) = CC(C)CC(O)C(=O)O; NMeV = CN[CH](C(=O)O)C(C)C; βAla = NCCC(=O)O
How the values were obtained:
[1] = tested on: CRL-7250; experiment: Cytotoxic Profiling of Annotated Libraries Using Quantitative High-Throughput Screening (AID 1296008); settings: Five cell lines viability, CellTiter-Glo ATP luminescence, 48-72 h; max response: stronger effect = lower value; also: nearly all actives have a fitted effect of over 60% in size
Summary of the method: (§1)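 Cytotoxicity was measured as CellTiter-Glo ATP luminescence, read after 10 min at room temperature. Compound treatment of the cells lasted 48 or 72 hr at 37 degrees Celsius in a qHTS format.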

[2] = tested on: HEK293; experiment: as above; settings: Five cell lines viability, CellTiter-Glo ATP luminescence, 48-72 h; max response: stronger effect = lower value
Summary of the method: as §1
% is scaled to controls: 0 for no effect and ±100 for the full control effect; potency is read from the fitted curve at half-maximal effect.

Structure (SMILES): N[C@H]1Cc2ccccc2N(O)C1=O
- max response [1]: -6.2%
- Potency [2]: 25.9 µM (active)

Structure (SMILES): CC(=O)OC1CC2(C)C3=CCC4(C)C5C(O)C(O)C(C(C)C)C5(C)CCC4(C)C3CCC2C(C)(C)C1OC1OC(CO)C(O)C(O)C1O (stereo not given)
- max response [1]: -9.78%
- max response [2]: -1.39%

Structure (SMILES): C=C(C(=O)OC)C1C(O)CC2(C)C(O)CCC(=O)C2C1O (stereo not given)
- max response [1]: -16.1%
- max response [2]: -7.45%

Structure (SMILES): C=C1C[C@]23C[C@H]1CC[C@H]2C1=C[C@H]2OC(=O)[C@@](C)([C@H]1[C@@H]3C(=O)O)[C@H]2O
- max response [1]: 2.1%
- max response [2]: 4.48%

Structure (SMILES): CC1CCC2(C(=O)O)CCC3(C)C(=CCC4C5(C)CCC(OC(=O)/C=C/c6ccccc6)C(C)(C)C5CCC43C)C2C1C (stereo not given)
- outcome [1]: inactive
- max response [2]: -4.63%

Structure (SMILES): CC1CC[C@]2(C(=O)O)CC[C@]3(C(=O)O)C(=CCC4[C@@]5(C)CC[C@H](OC6OC(C)C(O)C(OC7OC(CO)C(O)C(O)C7O)C6O)C(C)(C)C5CC[C@]43C)C2C1C (stereo not given in full)
- max response [1]: -0.92%
- max response [2]: -0.0822%

Structure (SMILES): CC(=O)OC[C@@]12C(=O)C[C@@H](C)[C@]3(C[C@@H](c4ccoc4)O[C@H]3OC(C)=O)[C@H]1CCC[C@]21CO1
- max response [1]: -15.6%
- max response [2]: -5.69%

Structure (SMILES): CC(C)CC1OC(=O)C2CCCN2C(=O)CCNC(=O)C(Cc2ccccc2)NC(=O)C(C(C)C)N(C)C(=O)C(C(C)C)N(C)C1=O (stereo not given) (cyclo([ξLac(3-iPr)][NMeV][NMeV]F[βAla]P); configuration not given here)
- max response [1]: 2.18%
- max response [2]: 4%

Structure (SMILES): CN(C)CCn1cc(S(=O)(=O)c2cccc(F)c2)c2cccnc21
- outcome [1]: inactive
- outcome [2]: inactive

Structure (SMILES): CC1(C)CC2=C3C=CC4C5(C)CCC(O)C(C)(C)C5CCC4(C)C3(C)CCC2(C)C(O)C1 (stereo not given)
- max response [1]: -3.63%
- max response [2]: -1.33%

Structure (SMILES): C[C@@H]1O[C@@H](O[C@@H]2CO[C@@H](O[C@H]3CC[C@@]4(C)C(CC[C@]5(C)C4CC=C4[C@@H]6CC(C)(C)CC[C@]6(C(=O)O[C@@H]6O[C@H](CO)[C@@H](O)[C@H](O)[C@H]6O)CC[C@]45C)[C@]3(C)CO)[C@H](O)[C@H]2O[C@@H]2O[C@H](CO)[C@@H](O)[C@H](O)[C@H]2O)[C@H](O)[C@H](O)[C@H]1O (stereo not given in full)
- max response [1]: -2.09%
- max response [2]: 1.34%

Structure (SMILES): CC(C)NCC(C(=O)N1CCN(c2ncnc3c2C(C)CC3O)CC1)c1ccc(Cl)cc1 (stereo not given)
- max response [1]: -1.68%
- Potency [2]: 0.58 µM (active)

Structure (SMILES): C[C@H](O)[C@H](O)/C=C/c1cccc(O)c1CO
- max response [1]: -1.75%
- max response [2]: -4.7%

Structure (SMILES): C/C(=C\CCC(C)CCO)C(=O)O[C@@H]1[C@@H](O)[C@H](OC2OC=C(C(=O)O)C3CCC(C)(O)C23)O[C@H](CO)[C@H]1O (stereo not given in full)
- outcome [1]: inactive
- max response [2]: 0.262%

Structure (SMILES): C=C1C(=O)O[C@@H]2C[C@H](C)[C@@]3(O)C=C(C(C)=O)[C@]4(CC3C[C@H]12)C(=O)O[C@H]1C[C@@H](C)C(CCC(C)=O)=CC[C@H]14 (stereo not given in full)
- outcome [1]: inactive
- max response [2]: -5.38%

Structure (SMILES): CO[C@H]1O[C@@H]2O[C@]3(C)CC[C@H]4[C@H](C)CC[C@@H]([C@H]1C)[C@@]24OO3
- max response [1]: -2.96%
- Potency [2]: 10.3 µM (active)

Structure (SMILES): COc1ccc(/C=C/C(=O)O[C@@H]2[C@@H](O)[C@@H](O)[C@H](O[C@@H]3C=C(CO)[C@H]4[C@H](O[C@@H]5O[C@H](CO)[C@@H](O)[C@H](O)[C@H]5O)OC=C[C@H]43)O[C@H]2C)cc1O
- max response [1]: 0.875%
- max response [2]: -69.5%

Structure (SMILES): CNC(=O)c1ccccc1Nc1nc(Nc2ccc(N3CCNCC3)cc2)ncc1Cl
- Potency [1]: 0.092 µM (active)
- Potency [2]: 0.0651 µM (active)

Structure (SMILES): CC(=O)O[C@]1(C(C)=O)CC[C@H]2[C@@H]3C[C@H](C)C4=CC(=O)C=C[C@]4(C)[C@@]3(F)[C@@H](O)C[C@@]21C
- max response [1]: -19.1%
- max response [2]: -1.51%

Structure (SMILES): C=C(C(=O)OC)C1C(O)CC2(C)C(=O)CCC(O)(CO)C2C1O (stereo not given)
- outcome [1]: inactive
- max response [2]: -2.27%

Structure (SMILES): CC1=C(C(=O)O)/C(=C/CO[C@@H]2O[C@H](COC(=O)/C=C/c3ccc(O)cc3)[C@@H](O)[C@H](O)[C@H]2O)C(O)C1 (stereo not given in full)
- max response [1]: 0.839%
- max response [2]: 1.96%

Structure (SMILES): CC(=O)c1ccc(O[C@@H]2O[C@H](CO)[C@@H](O)[C@H](O)[C@H]2O)cc1
- max response [1]: -8.35%
- max response [2]: -8.37%

Structure (SMILES): O=C(CN1C(=O)C2(CCCC2)NCC1c1cc(F)cc(F)c1)Nc1ccc2c(c1)CC1(C2)C(=O)Nc2ncccc21 (stereo not given)
- outcome [1]: inactive
- max response [2]: -6.98%

Structure (SMILES): CCN1CCN(Cc2ccc(Nc3ncc(F)c(-c4cc(F)c5nc(C)n(C(C)C)c5c4)n3)nc2)CC1
- max response [1]: -7.11%
- Potency [2]: 3.66 µM (active)

Structure (SMILES): COc1ccccc1Oc1ccc(N(Cc2cccnc2)S(=O)(=O)CC(F)(F)F)cc1
- max response [1]: -7.01%
- max response [2]: 4.88%

Structure (SMILES): CC(C)S(=O)(=O)NC[C@H](C)c1ccc(NC(=O)c2cc(F)cc(F)c2)cc1
- outcome [1]: inactive
- max response [2]: -6.11%

Structure (SMILES): CCOC(=O)c1cc(C#N)c(N2CCC(C(=O)NS(=O)(=O)Cc3ccccc3)CC2)nc1C
- outcome [1]: inactive
- max response [2]: -0.212%

Structure (SMILES): CC(C)(C)c1ccc(S(=O)(=O)Nc2ccc(Cl)cc2C(=O)c2cc[n+]([O-])cc2)cc1
- max response [1]: -19.6%
- max response [2]: -2.23%

Structure (SMILES): CC(=O)C=C=C1C(C)(C)CC(O[C@@H]2O[C@H](CO)[C@@H](O)[C@H](O)[C@H]2O)CC1(C)O (stereo not given in full)
- outcome [1]: inactive
- outcome [2]: inactive

Structure (SMILES): COc1ccc(CCO[C@@H]2O[C@H](CO[C@@H]3OC[C@H](O)[C@H](O)[C@H]3O)[C@@H](O)[C@H](O)[C@H]2O)cc1
- max response [1]: -3.54%
- max response [2]: -0.354%

Structure (SMILES): CC[C@@](C)(Nc1ccnc(-c2c[nH]c3ncccc23)n1)C(=O)NCC(F)(F)F
- outcome [1]: inactive
- max response [2]: -4.43%

Structure (SMILES): O=C(O)CCCCCC[C@H]1C(=O)NC(=O)N1CC[C@@H](O)C1CCCCC1
- max response [1]: 3.98%
- max response [2]: -1.93%

Structure (SMILES): CC1=CC2C(CC1OC1OC(CO)C(O)C(O)C1O)C(C)CC(=O)C2C(C)C (stereo not given)
- max response [1]: 0.564%
- max response [2]: -0.187%

Structure (SMILES): CC(=O)C1=C(C)N(c2cccc(C(F)(F)F)c2)C(=O)N[C@H]1c1ccc(C#N)nc1
- max response [1]: 2.3%
- max response [2]: -4.03%

Structure (SMILES): COc1cc2nc(N3CCC(N4CCCCC4)CC3)nc(NC3CCCCCC3)c2cc1OC
- Potency [1]: 16.4 µM (active)
- Potency [2]: 5.17 µM (active)

Structure (SMILES): O=C(/C=C\c1ccc(O)cc1)N[C@@H](Cc1ccc(O)cc1)C(=O)O
- max response [1]: -7.69%
- max response [2]: 1.95%

Structure (SMILES): CC1=CC(=O)C(=C(C)C)CC2C1CCC2(C)O (stereo not given)
- max response [1]: -11.2%
- max response [2]: 4.65%

Structure (SMILES): O=C(O)c1cccc(S(=O)(=O)N2CCc3ccccc3C2)c1
- max response [1]: 0.0752%
- max response [2]: -4.38%

Structure (SMILES): Cc1ccc(-c2ccc3ncc4c(c3n2)n(C2CCN(C(=O)[C@H](C)O)CC2)c(=O)n4C)cn1
- Potency [1]: 0.146 µM (active)
- Potency [2]: 0.082 µM (active)

Structure (SMILES): COc1cc(N2CCOCC2)ccc1Nc1ncc(Cl)c(Nc2ccccc2NS(C)(=O)=O)n1
- max response [1]: -96.5%
- Potency [2]: 1.84 µM (active)

From PubChem BioAssay (NCATS)
